The list is not random: actives were taken first. Their share in the collection is about 10%.
GLS inhibitor – inhibitors of human glutaminase (GLS). Potency, µM (top dose mostly 45.5 µM), without a hit: at the highest dose activity change, negative = inhibition, most hits filed as inhibitors. GLS enzymatic activity, qHTS titration. O94925. 410,000 compounds, 0.21% hits; further: on the % scale 0 is the no-effect control and ±100 the full control effect
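hKGA; 45 mM KH2PO4 pH 8.2 + 0.02% Tween-20; cpd via pin tool; 1 mM Gln soln; GluOx/HRP/Amplex Red; RT 30 min; fluor. t0 & final.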
JMJD2A Tudor – inhibitors of human JMJD2A Tudor domain; O75164; AlphaScreen JMJD2A-Tudor / H3K4me3 peptide binding; Potency, µM (series often up to 114 µM), for inactives: at the top dose activity change, negative = inhibition, usual class: inhibitors; 390,000 compounds, 4.4% hits; further: on the % scale 0 is the no-effect control and ±100 the full control effect; nearly all actives have a fitted effect of over 50% in size
G9a block – blocks human histone lysine methyltransferase G9a. G9a H3K9 monomethylation, AlphaScreen, 2 h. Potency, µM (top dose mostly 102 µM), for inactives: top-dose activity, negative = inhibition, actives largely listed as inhibitors. 350,000 compounds, 8.8% hits; further: on the % scale 0 is the no-effect control and ±100 the full control effect; nearly all actives have a fitted effect of over 75% in size
Target sequence (Q96KQ7 913-1193 limits assumed): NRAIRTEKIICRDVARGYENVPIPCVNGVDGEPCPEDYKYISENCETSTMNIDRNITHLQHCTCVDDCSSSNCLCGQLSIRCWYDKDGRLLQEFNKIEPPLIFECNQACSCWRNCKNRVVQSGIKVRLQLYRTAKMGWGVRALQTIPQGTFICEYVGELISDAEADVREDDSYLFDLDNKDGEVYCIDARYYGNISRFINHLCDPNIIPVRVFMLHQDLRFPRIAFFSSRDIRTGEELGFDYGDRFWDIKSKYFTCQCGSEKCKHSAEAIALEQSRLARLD
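AlphaScreen detection with an anti-monomethyl H3K9 antibody quantified product after a 2 h room-temperature reaction containing 500 nM biotinylated H3K9 peptide, 20 µM SAM and 20 nM enzyme, which had been preincubated 15 min with compound.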
BAZ2B inh – inhibitors of human BAZ2B bromodomain; 360,000 compounds, 4.4% hits; Q9UIF8; AID 504333; Potency, µM (series often up to 114 µM), inactives show at the top dose activity change, negative = inhibition, usual class: inhibitors; AlphaScreen BAZ2B-H3K14Ac peptide displacement; further: on the % scale 0 is the no-effect control and ±100 the full control effect; nearly all actives have a fitted effect of over 60% in size
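AlphaScreen displacement of biotin-H3(5-23)K14Ac peptide (50 nM final) from BAZ2B (50 nM final) in PBS pH 7.4, 0.01% Tween-20; complex preformed 30 min RT, then compounds (top 110 uM) 30 min RT, beads 20 min dark.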
HP1b chromo inh – inhibitors of HP1-beta chromodomain binding to methylated histone tails; Potency, µM (highest dose often 114 µM), inactives show top-dose activity change, negative = inhibition, actives largely listed as inhibitors; P83916; 390,000 compounds, 0.56% hits; AID 540317; AlphaScreen HP1-beta / biotin-H3K9me3 peptide binding; further: nearly all actives have a fitted effect of over 70% in size
Target sequence (P83916 whole entry, looked up): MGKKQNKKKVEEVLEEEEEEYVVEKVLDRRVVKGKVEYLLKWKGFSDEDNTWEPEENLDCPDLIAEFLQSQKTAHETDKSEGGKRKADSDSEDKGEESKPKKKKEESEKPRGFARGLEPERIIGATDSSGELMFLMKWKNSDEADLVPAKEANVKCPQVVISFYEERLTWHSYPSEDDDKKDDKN
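Compound inhibition of the preformed complex between 50 nM HP1-beta and 50 nM biotinylated H3K9me3 peptide was read by AlphaScreen. Buffer was PBS pH 7.4 with 0.01% Tween-20. Incubations ran 30 min at room temperature, with 10 ug/mL donor/acceptor beads.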
An asterisk follows results filed as active; ! = a repeat was not active; [ ] = another dose, or the depositor's remark. The call rests on the fitted dose curve; in most records, active means well fitted curve in the direction sought with a large enough effect; inconclusive means small, poorly fitted or top-dose-only effect, or another doubt; inactive means no such curve, though single readings can be large; an effect the other way counts as inactive or inconclusive. Potency means the concentration at half of the fitted maximal effect.

COc1ccc(S(=O)(=O)NCc2ccncc2)cc1NC(=O)c1ccccc1F was read as GLS inhibitor -1.8%, JMJD2A Tudor -19.0%, G9a block inconclusive, BAZ2B inh -7.3% and HP1b chromo inh 33.9%.
Screening Cc1cc(N2CCN(C)CC2)nc2ccc(NC(=O)Nc3ccccc3Cl)cc12 returned GLS inhibitor 18.7%, JMJD2A Tudor -27.2%, G9a block inconclusive, BAZ2B inh -11.2%[57.1 µM] and HP1b chromo inh 4.2%.
`COc1ccc(-c2[nH]ncc2[C@@H]2C[C@H]3CN(Cc4ccccc4C)C(=O)[C@]34CCCN24)cc1` gave GLS inhibitor -4.9%, JMJD2A Tudor -18.0%, G9a block 6.2%, BAZ2B inh -27.8% and HP1b chromo inh 26.4%.
For COc1ccc(Cl)cc1NC(=O)CSC1=Nc2ccccc2C2=NC(CC(=O)NCc3cccs3)C(=O)N12 (stereo not given) the results were GLS inhibitor 15.8%, JMJD2A Tudor -20.5%, G9a block -31.9%[59 µM], BAZ2B inh -7.5% and HP1b chromo inh 20.5%.
`CCOc1ccc(S(=O)(=O)Nc2c(C)n(C)n(-c3ccccc3)c2=O)cc1` gave GLS inhibitor -10.5%, JMJD2A Tudor -9.6%, BAZ2B inh -1.1% and HP1b chromo inh 41.4%.
For O=C(COc1ccccc1[N+](=O)[O-])Nc1ccccc1N1CCCCC1 the results were GLS inhibitor 7.5%, JMJD2A Tudor inconclusive, BAZ2B inh -35.4% and HP1b chromo inh -3.9%.
For O=C(Nc1nnc(S(=O)(=O)N2CCCCCC2)s1)c1ccccc1F the results were GLS inhibitor -0.7%, JMJD2A Tudor 39.8µM*!, G9a block 11.2µM*!, BAZ2B inh 10µM*! and HP1b chromo inh 50.6%.
COc1ccc(C(=O)C2CCCN(C(=O)c3csc(C(C)=O)c3)C2)c(C)c1 (stereo not given) was read as GLS inhibitor -4.0%, JMJD2A Tudor inconclusive, G9a block -3.0%[0.501 µM], BAZ2B inh -8.8% and HP1b chromo inh 19.2%.
For CCCCN(C)CC(O)Cn1cc(/C=C/C(=O)c2ccc(C)cc2)c2ccccc21 (stereo not given) the results were GLS inhibitor 10.9%, JMJD2A Tudor 50.1µM*, G9a block -38.3%[59 µM], BAZ2B inh inconclusive and HP1b chromo inh -0.2%.
For COc1ccccc1C(=O)Nc1nnc(S(=O)(=O)N2CCCCCC2)s1 the results were GLS inhibitor 3.3%, JMJD2A Tudor 20µM*!, G9a block 10µM*!, BAZ2B inh 7.08µM*! and HP1b chromo inh 48.2%.
`COc1ccc2cc(C3CC(c4ccco4)=NN3S(=O)(=O)c3ccccc3)c(Cl)nc2c1` (stereo not given) gave GLS inhibitor 0.6%, JMJD2A Tudor -22.6%, G9a block inconclusive, BAZ2B inh -35.2% and HP1b chromo inh 8.0%.
For N#Cc1ccc2[nH]cc(C3c4cc(F)ccc4C=C(c4ccsc4)N3c3ccc(C#CCCO)cc3)c2c1 (stereo not given) the results were GLS inhibitor 3.6%.
For COC(=O)c1cccc(N2CCCC2=O)c1 the results were GLS inhibitor 1.8%, JMJD2A Tudor -1.0%, G9a block 13.2%, BAZ2B inh -21.7% and HP1b chromo inh 18.6%.
Cc1ccc(S(=O)(=O)N2CCN(c3nc(-c4ncccn4)nc4ccccc34)CC2)cc1 was read as JMJD2A Tudor inconclusive and HP1b chromo inh 55.9%.
COc1ccc2c3c(c(=O)oc2c1)C1O[C@](c2ccsc2)(Cc2cc(C#N)ccc21)O3 was read as G9a block inconclusive and BAZ2B inh 12.6µM*.
CCC(C(=O)NCc1cccnc1)c1ccccc1 (stereo not given) was read as GLS inhibitor -3.3%, JMJD2A Tudor -2.1%, BAZ2B inh -5.5% and HP1b chromo inh 21.6%.
CC(C)N1CCc2c(sc(NC(=O)c3ccc(C(=O)c4ccccc4)cc3)c2C(N)=O)C1 was read as GLS inhibitor -1.5%, JMJD2A Tudor 56.2µM*, BAZ2B inh inconclusive and HP1b chromo inh -18.5%.
For O=C(CSc1ccccc1)NCc1ccco1 the results were GLS inhibitor 8.6%, JMJD2A Tudor -22.9%, G9a block -12.4%[59 µM], BAZ2B inh 6.7% and HP1b chromo inh 8.6%.
Screening CCCCN1CCc2c([nH]c3ccccc23)C1=O returned GLS inhibitor 9.8%, JMJD2A Tudor 4.1%, G9a block 6.1%[12.7 µM], BAZ2B inh 7.9% and HP1b chromo inh 21.4%.
O=C(O)C1Nc2c(O)cc(Cl)c([N+](=O)[O-])c2C2C=CCC12 (stereo not given) was read as GLS inhibitor 3.16µM*, JMJD2A Tudor 11.2µM*, G9a block 2.82µM*, BAZ2B inh 1.41µM* and HP1b chromo inh 4.47µM*.
Cc1ccc(C(=O)COC(=O)CCN2C(=O)C3C4CCC(C4)C3C2=O)cc1[N+](=O)[O-] (stereo not given) was read as GLS inhibitor 0.1%, JMJD2A Tudor -20.0%, G9a block 3.8%, BAZ2B inh 7.7% and HP1b chromo inh 13.7%.
CS(=O)(=O)Nc1ccc(C2=NN(C(=O)c3ccco3)C(c3ccccc3F)C2)cc1 (stereo not given) was read as GLS inhibitor 15.6%, JMJD2A Tudor -22.1%, G9a block 50.1µM* and HP1b chromo inh 22.9%.
For CCCOC(=O)c1ccc(NC(=O)C2C3C=CC(O3)C2C(=O)O)cc1 (stereo not given) the results were GLS inhibitor 20.4%, JMJD2A Tudor -18.4%, G9a block 14.1µM*, BAZ2B inh -28.4% and HP1b chromo inh 51.7%.
Screening C[C@H](CO)N1C[C@H](C)[C@@H](CN(C)S(C)(=O)=O)Oc2ccc(NC(=O)NC3CCCCC3)cc2C1=O returned GLS inhibitor 0.2%, JMJD2A Tudor -9.8% and HP1b chromo inh 33.7%.
`CCOC(=O)CSC1=NC(=O)/C(=C/c2ccc(Br)cc2)S1` gave GLS inhibitor 0.0%, JMJD2A Tudor inconclusive, G9a block 39.8µM*, BAZ2B inh -9.4% and HP1b chromo inh 4.8%.
Screening Cc1cc(/C=N/NC(=O)COc2cccc3cccnc23)c(C)n1-c1ccc(O)cc1 returned GLS inhibitor -2.9%, JMJD2A Tudor -7.8%, G9a block 7.9%[59 µM], BAZ2B inh -9.4% and HP1b chromo inh 30.2%.
`COc1cccc(C(=O)N2CCCCC2CCN2CCCCC2)c1` (stereo not given) gave GLS inhibitor 6.5%, JMJD2A Tudor 0.9%, G9a block -0.2%[59 µM], BAZ2B inh -0.1% and HP1b chromo inh 43.3%.
Screening CCn1c2ccc(C)cc2c2nnc(SCCN3CCCCC3)nc21 returned GLS inhibitor -12.0%, JMJD2A Tudor -20.9%, G9a block 7.0%, BAZ2B inh 2.2% and HP1b chromo inh -0.8%.
`c1ccc(CCN(Cc2ccccc2)C2CCN(C3CCCC3)CC2)cc1` gave GLS inhibitor 7.5%, JMJD2A Tudor 2.24µM*, G9a block 50.1µM*, BAZ2B inh 50.1µM* and HP1b chromo inh inconclusive.
Screening CCOc1ccc(-c2nc(CCl)cs2)cc1OC returned GLS inhibitor -2.7%, JMJD2A Tudor 7.0%[57.1 µM], G9a block 44.7µM*, BAZ2B inh inconclusive and HP1b chromo inh 70.3%.

Screens deposited in PubChem BioAssay by National Center for Advancing Translational Sciences (NCATS).
